According to PubChem BioAssay AID1220 (Sanford-Burnham Center for Chemical Genomics, 2008):
Several values for one entry are separate records, joined by “and”; a condition that tells them apart may be missing. Equal values may be shown once. Among all 190,000 compounds or so, about 1,300 (0.68%) were called active. Cut-off read from the data, not from the text of the source: active = inhibition above about 50%; inactive = the rest. The sample as a whole holds a higher share of actives than the screen did. Some compounds were tested as several samples or in several runs, with calls that do not always agree.

Target: Mannose-6-phosphate isomerase (Homo sapiens) (UniProt P34949)
Sequence (P34949 whole entry, looked up): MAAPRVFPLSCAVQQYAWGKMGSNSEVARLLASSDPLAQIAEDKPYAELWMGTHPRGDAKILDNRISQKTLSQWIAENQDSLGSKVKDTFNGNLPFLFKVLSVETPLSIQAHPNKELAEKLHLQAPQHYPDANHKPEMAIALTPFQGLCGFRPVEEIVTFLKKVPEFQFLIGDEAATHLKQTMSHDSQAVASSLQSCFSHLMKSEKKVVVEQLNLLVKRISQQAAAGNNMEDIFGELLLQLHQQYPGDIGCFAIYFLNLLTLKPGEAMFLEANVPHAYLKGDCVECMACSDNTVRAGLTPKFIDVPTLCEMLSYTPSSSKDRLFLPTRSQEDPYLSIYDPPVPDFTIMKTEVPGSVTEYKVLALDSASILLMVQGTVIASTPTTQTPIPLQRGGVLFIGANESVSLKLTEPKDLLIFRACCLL
Experiment: human PMI inhibitors, high substrate, primary screen, biochemical, fluorescence intensity, high mannose 6-phosphate (AID 1220)
Settings: recombinant PMI enzyme, coupled fluorescence intensity; at 20 µM; stronger effect = higher value

SMILES | inhibition
CN(C)C(=O)Oc1ccc(-c2nnco2)cc1 | 2.3% (inactive)
O=C(NCCCN1CCOCC1)C(Cl)(Cl)Cl | -7.8% (inactive)
CNC(=O)Oc1cccc(-c2cn3cc(OC(=O)NC)ccc3n2)c1 | 54.4% (active)
CC(C)CCn1c(N)c(C(=O)NCc2cccs2)c2nc3ccccc3nc21 | 59.5% (active)
CCN1CCN(Cc2cc(Br)cc(OC)c2O)CC1 | 18% (inactive)
COc1cc2c(cc1OC)-c1c(OC)c(OC)cc3c1C(C2)N(C)CC3 (stereo unspecified) | 39.3% (inactive)
N#Cc1cc2c(nc1SCC(=O)Nc1ccc(Cl)cc1)C1CCN2CC1 | -2.2% (inactive)
O=c1[nH]c(O)c(N=Nc2ccc3c(c2)OCCO3)c(=O)[nH]1 | 2.6% (inactive)
Oc1ccc(/C=N/NP(=S)(c2ccccc2)c2ccccc2)cc1 | 8.7% (inactive)
O=C(NC1(C(F)(F)F)Oc2ccc(Cl)cc2O1)N1CCC2(CC1)OCCO2 (stereo unspecified) | 70.3% (active)
COc1ccc(OC)c(N2C(=O)NC(=O)/C(=C\c3ccc([N+](=O)[O-])s3)C2=O)c1 | -46.8% (inactive)
CCN(CC)c1ccc(N=Cc2c(O)n(Cc3ccccc3)c(=O)[nH]c2=O)cc1 | 13.5% (inactive) and 50.6% (active)
CN(C)c1ccc(N=Cc2c(O)n(CCC3=CCCCC3)c(=O)[nH]c2=O)cc1 | 28.9% (inactive)
CC(C)[C@H]1C(=O)N2CCC[C@H]2[C@]2(O)O[C@](NC(=O)[C@@H]3C=C4c5cccc6[nH]cc(c56)C[C@H]4N(C)C3)(C(C)C)C(=O)N12 | 0.6% (inactive)
O=C(CN1CC(c2ccccc2)CC1=O)Nc1cccc(F)c1 (stereo unspecified) | 3.7% (inactive)
O=[N+]([O-])c1ccc(N2CCNCC2)c2ncccc12 | 29% (inactive)
CC(=O)OC1(c2ccccc2)CCN(C)C(C)C1C (stereo unspecified) | -7.2% (inactive)
CN(C)[C@@H]1C(=O)C(C(N)=O)=C(O)[C@@]2(O)C(=O)C3=C(O)c4c(O)cccc4[C@@](C)(O)[C@H]3[C@H](O)[C@@H]12 | 52.6% (active)
O=C(NC(=O)N1CCC2(CC1)OCCO2)c1ccc(Cl)cc1 | 11.1% (inactive)
NC(=O)c1ccc(N=Nc2c(O)[nH]c(=O)[nH]c2=O)cc1 | 2.6% (inactive)
O=C(c1ccc2c(c1)OCO2)C1CCCN(CC2CCCCC2)C1 (stereo unspecified) | 12.9% (inactive)
CCOc1ccccc1-n1c(O)c(C=Nc2ccc(N(CC)CC)cc2)c(=O)[nH]c1=O | 59.3% (active)
CC(NC(=O)Oc1ccccc1)C(c1cccs1)N1CCOCC1 (stereo unspecified) | 3% (inactive)
COc1ccc(CCn2c(O)c(/C=N/NC(=O)c3ccncc3)c(=O)[nH]c2=O)cc1OC | -12.8% (inactive)
CC(=O)c1c(O)n(C)c(=S)n(-c2ccccc2)c1=O | -1.3% (inactive)
O=[N+]([O-])c1ccc(C2C3C(c4ccccc4)=NC4(CCCC4)N32)cc1 (stereo unspecified) | 9.1% (inactive)
